# From PubChem BioAssay
# The full list was thinned out, with hits kept by preference.
# Marburg entry inh: Marburg virus entry inhibition | 1.8% of 300,000 active | Potency, µM (top dose mostly 37.8 µM), without a hit: top-dose activity change, negative = inhibition, most hits filed as inhibitors | Marburg virus pseudotyped entry inhibition, cell reporter; calls by dose curve; tested in HEK293 cells; also: potency is read from the fitted curve at half-maximal effect; % is scaled to controls: 0 for no effect and ±100 for the full control effect
# CHX counter: counter-screen for Shiga toxin inhibitors: cycloheximide protein synthesis inhibition. cell reporter, cycloheximide protein synthesis inhibition counterscreen. max response, %. 12% of 300,000 active. AID 2314; in the data active = max response mostly above about 13%, no sharp cut-off; inactive = mostly below about 14%; also: read at 38.3 µM for the half of the compounds with a filed dose; 0% is about no effect
# AMA1 RON2 block: disrupts binding of P. falciparum AMA1 to RON2 | Potency, µM (highest dose often 58.2 µM), without a hit: at the highest dose activity change, negative = inhibition, actives largely listed as inhibitors | AlphaScreen AMA1-biotinylated RON2 peptide binding | 0.2% of 360,000 active; active = well fitted inhibition curve with a large enough effect; inconclusive = small, poorly fitted or top-dose-only effect; inactive = no such curve, though single readings can be large or run the other way;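 also: potency is read from the fitted curve at half-maximal effect; 0% = vehicle wells and -100% = peptide control; nearly all actives have a fitted effect of over 45% in size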
#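 AMA1 (3D7) with his tag at 25 nM final met compounds first, then biotinylated RON2 peptide at 25 nM; detection used donor plus acceptor beads, 10 µg/mL apiece, read by AlphaScreen after 30 min at room temperature.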
# Lassa entry inh: blocks Lassa virus binding to or entry into cells; Lassa virus pseudotype entry inhibition, cell reporter; Potency, µM (highest dose often 37.9 µM), for inactives: at the top dose activity change, negative = inhibition, actives largely listed as inhibitors; 1.2% of 300,000 active; calls by dose curve; tested in HEK293 cells; also: potency is read from the fitted curve at half-maximal effect; % is scaled to controls: 0 for no effect and ±100 for the full control effect; nearly all actives have a fitted effect of over 50% in size
# Shiga inhibitor: inhibitors of Shiga toxin in Vero cells | inhibition, % at 38.7 µM | 9.2% of 290,000 active | AID 2315 | Vero cells, Shiga toxin protein synthesis inhibition reporter; in the data active = inhibition mostly above about 28%, no sharp cut-off; inactive = mostly below about 43%; also: 0% is about no effect
# * hit, by the source's call; ? = inconclusive; / = no result shown; ! = not active in a repeat; [ ] = another dose, or the depositor's remark.
SMILES,Marburg entry inh,CHX counter,AMA1 RON2 block,Lassa entry inh,Shiga inhibitor
COc1ccc(NC(=O)COC(=O)CCC2CCCC2)c(OC)c1,/,/,1.0%,/,/
COc1ccc(S(=O)(=O)N(CC(=O)N2CCN(c3ccccc3)CC2)c2ccccc2)cc1,-0.4%,0.8,14.4%,?,5.8
CCC1=NN(C(=O)c2cccc(Br)c2)C(O)(c2ccc(Br)cc2)C1 (centres undefined),?,40.8*,35.9%,2.5%,70.4*
O=C(/C=C\Nc1ccc(S(=O)(=O)Nc2ncccn2)cc1)c1ccccc1,?,50.6*,5.3%,26.9%,142.3*
COc1ccc(/C=C2\CCc3ccccc3C2=O)cc1CN1CCOCC1,?,30.1*,-27.7%,?,93.7*
CN(C)S(=O)(=O)c1cc(NC(=O)CN2CCN(c3ccccc3)CC2)ccc1Cl,?,2.6,3.7%[2.32 µM],3.55µM*,-6.4
N#CCc1ccc(NC(=O)Nc2cccc3ccccc23)cc1,/,16.0*,-6.9%,/,22.2
C[C@@H]1CO1,/,-7.8,/,/,-11.2
CCOC(=O)c1ccc(NC(=O)c2ccccc2[N+](=O)[O-])cc1,15.4%,42.2*,11.5%,?,58.2*
O=C(NCCc1ccccc1F)C1CCC(=O)N(Cc2ccccc2F)C1 (centres undefined),/,18.2*,-1.2%,/,25.2*
CN1CCCN(C(=O)CNC(=O)c2ccccc2F)CC1,1.1%,/,29.8%[11.6 µM],1.4%,/
CCN(c1cccc(C)c1)c1ncnc2nc[nH]c12,/,-0.7,9.9%,/,-4.4
CCOC(=O)Nc1ccc2c(c1)OCO2,12.7%,45.5*,14.1%,-9.4%,65.6
COc1ccc(-c2c(C)c3ccc(O)c(CN4CCC(C)CC4)c3oc2=O)cc1OC,/,/,/,4.2%[46.1 µM],/
COc1cc2nc(NC(=O)c3ccco3)sc(=O)c2cc1OC,?,1.4,2.5%,12.7%[46.1 µM],13.9
O=C(Nc1ccc(NC(=O)C2CC2)nc1)c1ccco1,?,24.0*,-11.6%,?,59.7*
Nc1ccc2nc3c(=O)n(C4CCCCC4)c(=O)[nH]c3nc2c1,/,39.9*,0.4%,/,77.9*
Cc1ccc(/C=N/N2CCCCC2)o1,?,38.5*,14.6%,7.5%,56.1*
C/C(=N\Nc1nc2ccccc2[nH]1)c1ccc([N+](=O)[O-])cc1,-1.0%[46.1 µM],6.7,0.0%,?,-7.7
O=C(Nc1ccc2ccccc2c1)c1cc(F)c(F)cc1Cl,7.08µM*,47.3*,4.7%,?,109.6*
CN=C(NC1CCCCC1)c1ccc(Cl)cc1,?,-2.6,5.0%,-4.0%,-2.6
O=C(CSc1nc2ccccc2[nH]1)Nc1ccccc1F,5.2%,13.3,25.4%,-4.6%,24.9
Cc1ccc(NC(=S)/N=C(\N)Nc2nc(C)c3ccccc3n2)cc1C,?,21.6*,6.5%[2.32 µM],-23.6%,20.0
COc1ccc(C2=NCN(c3ccc(C)cc3)C(=S)N2)cc1,3.9%,36.1*,14.4%,-1.4%,41.7
COc1ccccc1C(=O)Nc1ccc(C(=O)c2ccccc2)cc1,?,27.3*,14.0%,-26.2%[46.1 µM],61.9*
SMILES,Marburg entry inh,CHX counter,AMA1 RON2 block,Lassa entry inh,Shiga inhibitor
O=C(O)C1=NOC(CNc2ncc(C(F)(F)F)cc2Cl)C1 (centres undefined),-10.7%[46.1 µM],-1.0,8.6%,18.3%[46.1 µM],-1.5
Cc1nc(-c2cccc(NC(=O)Cc3ccccc3)c2)cs1,18.3%[46.1 µM],32.1*,-17.2%,?,22.8
COc1ccc(C(=O)NCC(C)(C)N2CCOCC2)cc1S(=O)(=O)NCc1ccc(Cl)cc1,/,/,-5.3%,/,/
CCOC(=O)c1cc2ccc3ccccc3c2s1,1.4%,47.9*,115.9%,?,74.8*
CCOc1ccc(C[C@H]2NC(=O)CCSSC[C@@H](C(=O)N3CCC[C@H]3C(=O)N[C@@H](CCCN)C(=O)NCC(N)=O)NC(=O)[C@H](CC(N)=O)NC(=O)[C@H]([C@@H](C)O)NC(=O)[C@H]([C@@H](C)CC)NC2=O)cc1,/,-10.2,/,/,18.5
CC(C)(C)c1ccc(-c2noc(CCC(N)=O)n2)cc1,1.46µM*,34.5*,-5.5%,?,71.5*
O=C(NCc1ccco1)c1sc2ccccc2c1Cl,20.8%,25.4*,-0.1%,17.2%,83.8*
Nc1ccccc1C(=O)N/N=C1\C2CN3CCN(C2)CC1(c1ccccc1)C3,9.1%,50.4*,4.4%,19.7%,80.9*
O=C(O)CCCNc1cc(N2CCN(C(=O)c3ccco3)CC2)c2noc3c2c1C(=O)c1ccccc1-3,3.6%[46.1 µM],-7.2,-27.1%,-15.6%[46.1 µM],1.5
